# This is a sample that favours compounds with a hit; in the whole collection about 1.6% have one here.
# PrP UTR inh = inhibition of PrP 5' UTR reporter expression; cell-based PrP 5' UTR mRNA reporter, plate reader; hit rate 0.35% among 340,000; inhibition, % (no concentration beside the values); in the data active means inhibition above about 52%; further: 0 = median of the neutral control wells
# PrPC TRFRET = inhibitors of human cell surface prion protein PrPC. P04156. TR-FRET read-out. inhibition, % at 13.8 µM. hit rate 0.43% among 370,000; in the data active means inhibition above about 24%; further: 0% = median of the test wells and 100% = reference compound wells
# Vc quorum ag = quorum light induction in luxS cqsA deficient V. cholerae; V. cholerae BH1578 lux reporter, luminescence, 6 h; hit rate 0.16% among 350,000; activation, % at 18.7 µM; in the data active means activation mostly above about 9.7%, no sharp cut-off
# PriA SSB inh = K. pneumoniae PriA-SSBct interaction inhibition | AlphaScreen SSBct-PriA binding, biotinylated peptide | inhibition, % at 33 µM | hit rate 0.6% among 430,000; in the data active means inhibition mostly above about 37%, no sharp cut-off; inactive means mostly below about 20%;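 further: plate controls were negative control peptide for no effect and reference peptide for full effect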
# PfHsp40 yeast = compounds rescuing yeast from Plasmodium falciparum HSP40 toxicity; S. cerevisiae expressing PfHsp40, growth rescue, ATP luminescence; AID 504582; growth rescue, % at 12.5 µM; hit rate 0.68% among 340,000; in the data active means growth rescue above about 28%, passing the limit was not always enough;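 further: yeast W303a lacking pdr1 and pdr3 grown in galactose medium; growth measured after three days at 30 °C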
# 3CLpro inhibitor = SARS-CoV 3CLpro protease inhibition; inhibition, % at 6 µM; recombinant SARS-CoV 3CLpro, quenched FRET peptide cleavage; hit rate 0.14% among 290,000; P0C6X7; AID 1706; in the data active means inhibition above about 12%
# An asterisk follows results filed as active; i = inactive; . = no result shown.
SMILES,PrP UTR inh,PrPC TRFRET,Vc quorum ag,PriA SSB inh,PfHsp40 yeast,3CLpro inhibitor
COc1ccc(N2CCN(CC(O)COc3ccc(Cl)cc3Cl)CC2)cc1 (configuration not stated),.,.,.,49,.,.
COc1cccc(-n2ccnc2SCC(=O)Nc2ccccc2C(F)(F)F)c1,.,.,.,44*,.,.
CN(c1ccc(F)cc1)S(=O)(=O)c1c(-c2ccccc2)csc1C(N)=O,.,.,.,4,.,.
O=C1CSC(=S)N1N=Cc1ccc(O)c(O)c1O,.,.,.,100*,.,.
COc1ccccc1C(=O)NCCn1ncc2c(=O)n(Cc3ccccc3F)cnc21,.,.,.,-1,.,.
COc1cc(Cl)c(C)cc1-n1ccn(Cc2c(F)cccc2Cl)c(=O)c1=O,.,.,.,-19,.,.
Cn1c(SCC(=O)NNC(=O)Cc2ccccc2)nnc1-c1ccccc1,-43,3,31*,-13,1,0
CCn1nnc2c(N3CC(C(=O)NCCOc4ccc(F)cc4)C3)ncnc21,.,.,.,1,.,.
NC(=O)C1CCN(C2CC(=O)N(c3ccc(F)c(Cl)c3)C2=O)CC1 (configuration not stated),-10,-7,i,-22,204*,1
CS(=O)(=O)c1ccc(CC(=O)Nc2nc(-c3ccccn3)cs2)cc1,.,.,.,75*,.,.
Cc1ccc(N2CC(C(=O)NCCn3ccnc3-c3ncccn3)CC2=O)cc1C (configuration not stated),.,.,.,43*,.,.
c1ccc(N2CCN(c3nc(NCc4ccco4)c4ccccc4n3)CC2)cc1,-15,-10,i,40*,1,2
COc1cccc(CN2CCN(C(=O)CC(C)C)CC2)c1,-22,6,.,-3,36*,-2
CCN(CC)CCN(C(=O)c1ccc(C(=O)c2ccccc2)cc1)c1nc2c(OC)ccc(OC)c2s1,.,.,.,49*,.,.
S=C(Nc1ccc(Cl)c(Cl)c1)NC1CCCCC1,-33,.,i,-7,190*,6
O=S1(=O)N=C(NN=Cc2cccs2)c2ccccc21,.,.,.,55*,.,.
Cc1ccc(NS(=O)(=O)c2ccc(N3CCN(c4ccc(O)cc4)CC3)c([N+](=O)[O-])c2)c(C)c1,0,2,-1,63*,70*,0
Cc1ccc(S(=O)(=O)NCc2ccsc2)c(C)c1,.,.,.,-7,.,.
CC(=O)N1c2ccc(S(=O)(=O)NCCn3ncccc3=O)cc2CC1C (configuration not stated),.,.,.,-14,.,.
CCN1C(=Cc2ccc3ccc(C)cc3[n+]2CC)Sc2ccccc21,.,.,.,12,.,.
COc1cccc(NC(=O)COC(=O)Cc2ccccc2[N+](=O)[O-])c1,-15,3,i,4,-1,4
Cc1cc(N)n(-c2nc3c(c(=O)[nH]2)CCCC3)n1,.,.,.,93*,.,.
CCOC(=O)N1CCN(S(=O)(=O)c2ccc(C(=O)Nc3ccc(-c4ccc(NC(=O)c5ccc(S(=O)(=O)N6CCN(C(=O)OCC)CC6)cc5)c(OC)c4)cc3OC)cc2)CC1,.,.,.,2,.,.
COCCN1CCC(NC(=O)C2CCN(S(C)(=O)=O)CC2)CC1,.,.,.,-9,.,.
CSc1ccc(-c2sc(Nc3cccc4ccccc34)n[n+]2-c2ccccc2)cc1,-11,-6,-7,47*,2,4
SMILES,PrP UTR inh,PrPC TRFRET,Vc quorum ag,PriA SSB inh,PfHsp40 yeast,3CLpro inhibitor
O=C(NCCc1c[nH]c2ccccc12)c1csc(Nc2ccccc2)n1,.,.,.,28*,.,.
O=c1c2nc(N3CCCC3)sc2c(-c2ccco2)nn1Cc1cccc2ccccc12,.,.,.,2,.,.
C=Cc1ccc(Cn2ccn3nc(-c4ccc(OCC)cc4)cc3c2=O)cc1,.,.,.,-21,.,.
CCOC(=O)Nc1nc(CC(=O)Nc2ccccc2C(N)=O)cs1,.,.,.,-10,.,.
COc1ccc(OC)c2sc(N(CCCn3ccnc3)C(=O)COc3ccccc3)nc12,.,.,.,73*,.,.
Nc1nnc(-c2ccc(Cl)s2)o1,.,.,.,-6,.,.
Cc1ccc(O)c(C2=NNC(O)(C(F)(F)F)C2)c1 (configuration not stated),2,-3,i,-9,39*,3
COc1ccc(C(=O)CC(=O)c2ccc(F)cc2)cc1,.,-4,-1,-8,.,.
CCC(=C(c1ccc(OC)cc1)c1ccc(OC)cc1)c1cn(CC(O)CN2CCN(C)CC2)c2ccccc12 (configuration not stated),-27,-23,0,55*,1,7
O=C(Nc1nc(-c2ccccn2)cs1)C1CC1c1ccco1 (configuration not stated),.,.,.,99*,.,.
CC(Oc1ccc(Cl)cc1)C(=O)NNC(=S)NC(=O)c1ccco1 (configuration not stated),7,7,0,29,68*,8
Cc1ccc(-c2ccc(/C=C3/N=C(c4cccs4)OC3=O)o2)cc1Cl,.,.,.,18,.,.
COc1ccc(N2CCN(Cc3csc(C)c3-c3ccc(C)cc3)CC2)cc1,4,-1,-1,91*,0,-2
CCOc1cccc(/C=N/NC(=S)Nc2cc(S(=O)(=O)N3CCOCC3)ccc2N2CCOCC2)c1O,16,-3,0,.,60*,8
O=C1c2ccccc2-c2onc3ccc(NCc4ccco4)c1c23,-10,.,i,78*,2,1
Cc1nnc2n(-c3ccccc3)c(=O)c3c4c(sc3n12)CCCC4,-4,15,i,15,-1,-9
CC(C)=C1C(=O)NN(c2ccc(F)c(Cl)c2)C1=O,-18,3,i,-15,-1,5
O=C(COc1coc(CN2CCN(c3ccccc3)CC2)cc1=O)Nc1ccc(F)cc1,-13,5,-1,46*,1,.
CCC(=O)NC(NC(=S)Nc1cccc2cccnc12)C(Cl)(Cl)Cl (configuration not stated),-11,5,i,-2,-1,-3
O=C1C2C3C=CC(C3)C2C(=O)N1CNc1ccccn1 (configuration not stated),-22,2,1,-12,44*,1
CCCCOCCCn1c(NS(=O)(=O)c2ccc([N+](=O)[O-])cc2)c(S(=O)(=O)c2ccc(C)cc2)c2nc3ccccc3nc21,.,.,.,49,.,.
COC(=O)C1C2c3ccccc3C(c3ccccc32)C1(C)C(=O)OC (configuration not stated),0,-7,-6,-16,35*,.
Cc1ccccc1NC(=S)NCc1ccc2c(c1)cc(C)n2C,-21,13,0,36,0,0
COc1ccc(CC(=O)Nc2ccc(Cn3cnc(C(=O)Nc4ccc(F)c(F)c4)c3)cc2)cc1OC,.,.,.,6,.,.
CC1CCCN(Cc2c(C(=O)N3CCc4ccccc4C3)nc3ccc(Cl)cn23)C1 (configuration not stated),-8,4,-5,-2,55*,4
COc1cccc(OCCn2cccc2/C=C2/C(=N)N3OC(C)=CC3=NC2=O)c1,-8,-2,i,-5,0,2
O=C(COc1ccc([N+](=O)[O-])cc1)Nc1nc(-c2ccccn2)cs1,-5,0,5,31,271*,.
Cc1ccnc(NC(c2cccs2)c2c(C)[nH]c3ccccc23)c1 (configuration not stated),.,.,.,-6,.,.
COc1ccc(-n2c(-c3ccc(Br)cc3)c[n+]3c2CCc2ccccc2-3)cc1,-15,15,i,-13,1,-4

# Assay outcomes deposited in PubChem BioAssay by several laboratories.
